Results: PubChem BioAssay AID1345085 (National Center for Advancing Translational Sciences (NCATS), 2018)
Records with an inconclusive call do not appear. Active and inactive are the calls of the source. Calls come from the whole dose curve; as a rule, active = well fitted cell-killing curve with a large enough effect; inconclusive = small, poorly fitted or top-dose-only effect, or effect the other way; inactive = no such curve, though single readings can be large or run the other way.
% is set by controls: 0 for no effect and ±100 for the full control effect; potency is the fitted concentration of half-maximal effect.
Note: nearly all actives have a fitted effect of over 55% in size.

Each compound was assayed on CASKI (assay: Confirmatory qHTS for gynecologic anti-cancer compounds from libraries of approved drugs and bioactive compounds). Settings: gynecologic cancer cell panel viability, ATPlite luminescence, 48 h; series mostly up to 57.6 µM.
In short: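 IC50 values derive from an ATPlite ATP-content luminescence assay following 48 h treatment at 37 C. Each compound ran as an 11-concentration, threefold series (57.5 uM to 0.977 nM); HEK 293T served as control line for selectivity index.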
In the case of `CN(C[C@@H]1COCCO1)S(=O)(=O)Nc1ccc2ccc3ncc(-c4cnn(C)c4)cc3c(=O)c2c1`, the Potency was “inactive”. `CCN(CC)CCNC(=O)c1c(C)[nH]c(/C=C2\C(=O)Nc3ccc(F)cc32)c1C` was tested, and the Potency was 56.2 µM (active). `COc1ccc(-c2cc3nccn3c(Nc3ncccc3C(N)=O)n2)cc1OC` was tested, and the Potency was “inactive”. For `CN(C)/N=N/c1nc[nH]c1C(N)=O`, the Potency was “inactive”. For `COc1cc(N2CCC(N)CC2)ccc1Nc1ncc(Cl)c(-c2c[nH]c3ccccc23)n1`, the Potency was 24.3 µM (active). For `CC(C)[C@@H](CS(=O)(=O)C(C)C)N1C(=O)[C@@](C)(CC(=O)O)C[C@H](c2cccc(Cl)c2)[C@H]1c1ccc(Cl)cc1`, the Potency was “inactive”. In the case of `CC(=O)O[C@H]1C(=O)[C@@]2(C)[C@H]([C@H](OC(=O)c3ccccc3)[C@]3(O)C[C@H](OC(=O)[C@H](O)[C@@H](NC(=O)c4ccccc4)c4ccccc4)C(C)=C1C3(C)C)[C@]1(OC(C)=O)CO[C@@H]1C[C@@H]2O`, the activity change, negative = viability loss was -4.63% [at 10.7 µM] (inactive). For `CN1CCCC(n2nc(Cc3ccc(Cl)cc3)c3ccccc3c2=O)CC1` (stereo not drawn), the Potency was “inactive”. For `c1cc(N[C@@H]2CCNC2)nc(-c2cnc3ccc(-c4cn[nH]c4)cn23)c1`, the Potency was 27.3 µM (active). `COCCOc1ccc2c(c1)ncn2-c1ccc2cccc(N3CCC(N)CC3)c2n1` was tested, and the Potency was 27.3 µM (active). For `CC(C)C[C@H](NC(=O)[C@H](Cc1ccccc1)NC(=O)c1cnccn1)B(O)O`, the Potency was 0.0343 µM (active). With `CC(=O)OC12COC1CC(O)C1(C)C(=O)C(O)C3=C(C)C(OC(=O)C(O)C(NC(=O)OC(C)(C)C)c4ccccc4)CC(O)(C(OC(=O)c4ccccc4)C21)C3(C)C` (stereo not drawn) the Potency was “inactive”. With `COc1ccc(CCC(=O)c2c(O)cc(O[C@@H]3O[C@H](CO)[C@@H](O)[C@H](O)[C@H]3O[C@@H]3O[C@@H](C)[C@H](O)[C@@H](O)[C@H]3O)cc2O)cc1O` the Potency was “inactive”. `OCCNC1CCCc2c1[nH]c1ccc(-c3ccccc3)cc21` (stereo not drawn) was tested, and the Potency was 30.6 µM (active). With `CC(=O)c1cnc2ccc(-c3cc(Cl)c(O)c(Cl)c3)nc2c1NC1CCC(CN(C)C)CC1` (stereo not drawn) the Potency was 0.559 µM (active). In the case of `CN(NC(=O)CC(=O)NN(C)C(=S)c1ccccc1)C(=S)c1ccccc1`, the Potency was “inactive”. `Cc1csc(NC(=O)c2sc3nc4c(c(C(F)(F)F)c3c2N)CCC4)n1` was tested, and the Potency was 5.44 µM (active). `CC(C)n1nc(-c2cc3cc(O)ccc3[nH]2)c2c(N)ncnc21` was tested, and the Potency was 8.63 µM (active). With `O=C(Nc1cccnc1)N1CCC(Cc2cccc(Oc3ccc(C(F)(F)F)cn3)c2)CC1` the Potency was 12.2 µM (active). In the case of `CN1CCN(c2cccc(Nc3nc4c(-c5ccc(S(C)(=O)=O)cc5)cccn4n3)c2)CC1`, the Potency was “inactive”. In the case of `CC(C)CC(=O)Nc1n[nH]c2c1CN(C(=O)C1CCN(C)CC1)C2(C)C`, the Potency was 3.43 µM (active). For `Cn1c(=O)c(-c2c(Cl)cccc2Cl)cc2cnc(Nc3cccc(C(=O)O)c3)nc21`, the Potency was 3.06 µM (active). With `CC[C@@]1(O)C(=O)OCc2c1cc1n(c2=O)Cc2c-1nc1ccccc1c2/C=N/OC(C)(C)C` the Potency was 0.153 µM (active).
